CYP2C9 inhib – blockers of cytochrome P450 2C9 activity – biochemical, luminescence, ADME assay, primary screen | AID 777, 2007 | hit rate 20% among 96,000 | CYP2C9 Supersomes, luciferin-H conversion | inhibition, % at 5 µM | P11712;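 active = blocking of liver enzyme CYP2C9 beyond about 50% at 5 µM, limit read from the data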
Target sequence (P11712 whole entry, looked up): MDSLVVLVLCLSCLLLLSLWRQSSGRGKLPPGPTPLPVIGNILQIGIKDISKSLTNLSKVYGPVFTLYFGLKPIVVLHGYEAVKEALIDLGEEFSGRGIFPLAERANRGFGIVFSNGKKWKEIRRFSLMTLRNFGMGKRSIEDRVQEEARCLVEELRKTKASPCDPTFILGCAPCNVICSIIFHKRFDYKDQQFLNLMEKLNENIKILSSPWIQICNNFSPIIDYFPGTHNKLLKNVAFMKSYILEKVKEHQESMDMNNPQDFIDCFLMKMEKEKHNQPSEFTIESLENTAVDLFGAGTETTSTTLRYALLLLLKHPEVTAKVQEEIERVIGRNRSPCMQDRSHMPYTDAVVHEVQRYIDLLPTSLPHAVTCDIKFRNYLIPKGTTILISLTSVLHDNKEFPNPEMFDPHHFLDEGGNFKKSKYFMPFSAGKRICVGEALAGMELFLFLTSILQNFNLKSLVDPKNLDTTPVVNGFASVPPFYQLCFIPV
Measles CPE – compounds protecting cells from measles virus cytopathic effect, primary screen, measles RdRp inhibitor project, single point, MLSMR library, absorbance | protection (pct of control), % at 4 µM | hit rate 1.5% among 140,000 | Measles virus-infected cells, CPE protection | AID 841, 2007; in the data active = protection mostly above about 24%, no sharp cut-off; inactive = mostly below about 26%
CYP2C9 act – human CYP2C9 activators, primary screen, biochemical, luminescence; activation factor at 5 µM; Cytochrome P450 2C9 (Homo sapiens), P11712; hit rate 1.4% among 96,000; recombinant CYP2C9, luciferin-H conversion; stronger effect = higher value; factor 1 = untreated enzyme, 0 = blocked;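 active = activation factor of 2 or more for CYP2C9 at a 5 µM dose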;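 note: 0 = sulfaphenazole-blocked wells and 1 = vehicle-only wells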
CYP2C19 act – human CYP2C19 activators, primary screen, biochemical, luminescence | Cytochrome P450 2C19 (Homo sapiens), P33261 | recombinant CYP2C19, luciferin-H EGE luminescence; stronger effect = higher value; 0 = fully inhibited enzyme, 1 = untreated enzyme | activation factor at 5 µM | 96,000 tested, under 10 active | AID 1025, 2008;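 active = activation factor of at least 2 at 5 µM in the primary screen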;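 note: 0 = wells with 2.5 mM tranylcypromine and 1 = vehicle-only wells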
CYP2C19 inhib – blockers of cytochrome P450 2C19 activity – biochemical, luminescence, ADME assay, primary screen | CYP2C19 Supersomes, luciferin-H EGE luminescence, 30 min | inhibition, % at 5 µM | hit rate 21% among 96,000;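 active = CYP2C19 inhibition above a set limit at 5 µM in the primary screen, cut at about 50% in these data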;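 note: plate controls were negative control wells for no effect and 2.5 mM tranylcypromine positive control for full effect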
* = called active by the depositor; / = not tested or not shown. Shown are actives, neighbours in structure and some others; about 22% of the full set was active somewhere.

SMILES	CYP2C9 inhib	Measles CPE	CYP2C9 act	CYP2C19 act	CYP2C19 inhib
CCOc1ccc(-c2[nH]nc3c2C(c2ccc(O)cc2)C(C#N)=C(N)O3)cc1 (stereo not drawn)	32	5	0.7	0.8	18
Cc1[nH]nc2c1C(c1ccc(OC(=O)c3ccco3)cc1)C(C#N)=C(N)O2 (stereo not drawn)	58*	6	0.4	0.6	44
CC(=O)c1ccc(NC(=O)/C(=C\c2ccccc2)NC(=O)/C=C/c2ccccc2)cc1	53*	7	0.5	0.9	12
COc1ccc(N2CS(=O)(=O)/C(=C/N(C)C)C2=O)cc1	-4	/	1	1	-2
COc1ccc(S(=O)(=O)N(Cc2ccccc2)Cc2nc3ccccc3c(=O)[nH]2)cc1	49	10	0.5	0.4	55*
O=C(CSc1nnnn1C1CCCC1)N1CCCc2ccccc21	-8	2	1.1	0.1	91*
CN(C)C(=O)Nc1cnc2ccccc2c1	4	19	1	1.1	-7
COc1ccccc1/C=C(/CC(=O)NCc1ccc2c(c1)OCO2)c1nc2ccccc2s1	/	20	/	/	/
Cc1cc(NC(=O)CC(CN(C)S(=O)(=O)c2ccccc2)c2ccccc2)no1 (stereo not drawn)	46	9	0.5	0.1	88*
COc1ccc(C(=O)NCc2ccc3c(c2)OCO3)cc1S(=O)(=O)NCc1ccc(Cl)cc1	/	20	/	/	/
Cc1cc(Cl)c(OCCCSc2nc(C)cc(=O)[nH]2)c(Br)c1	26	2	0.7	0.9	9
Cc1occc1-c1nnc(SCC(=O)Nc2ccccc2N2CCCCC2)n1C	28	13	0.7	0.5	45
CCOC(=O)c1sc(NC(=O)c2cc(-c3ccccc3C)nc3ccccc23)c(C#N)c1C	55*	4	0.5	1	4
O=C(NCC(c1cccnc1)N1CCN(c2ccccc2F)CC1)OCc1ccccc1 (stereo not drawn)	94*	8	0.1	0.1	91*
CCOC(=O)N1CCN(S(=O)(=O)c2ccc(C(=O)Nc3nc4ccc(F)cc4s3)cc2)CC1	64*	2	0.4	0.8	22
Cc1cccc(-n2c(SCC(N)=O)nc3c(c2=O)C2(CCCC2)Cc2ccccc2-3)c1	/	9	/	/	/
CC(C)(C)NC(=O)C(c1ccco1)N(Cc1ccc(F)cc1)C(=O)c1snc(C(N)=O)c1N (stereo not drawn)	56*	4	0.4	0.3	66*
CCOC(=O)C1=C(C)NC(=O)NC1c1ccc(Cl)cc1Cl (stereo not drawn)	13	4	0.9	0.3	68*
Fc1ccc(NC(=S)Nc2ccc(F)c(Cl)c2)cc1Cl	86*	16	0.1	0	98*
Oc1ccccc1-c1nc(NCCN2CCOCC2)c2ccccc2n1	97*	11	0	0.1	89*
O=c1[nH]c2cc(Br)cnc2nc1/C=C(\O)c1ccc(F)cc1	1	6	1	0.8	20
CC1CN(c2ccc(Oc3ccccc3)cc2)c2nc3c(c(=O)[nH]c(=O)n3C)n2C1 (stereo not drawn)	9	8	0.9	1	-5
CCN1CCN(CCNC(=O)c2cn(Cc3ccccc3F)nn2)CC1	/	41*	/	/	/
COC(=O)c1ccc2c(=O)n(CCCCCC(=O)N3CCN(c4ccccc4)CC3)c(=O)[nH]c2c1	56*	4	0.4	0.5	53*
CCc1nc(N2CCOCC2)c(C#N)c2c1COC(C)(C)C2	12	4	0.9	0.4	60*
SMILES	CYP2C9 inhib	Measles CPE	CYP2C9 act	CYP2C19 act	CYP2C19 inhib
CCOC(=O)c1nnn(-c2nonc2N)c1CSc1ccc(C)cc1	51*	5	0.5	0.2	79*
c1ccc(CSc2nnc([C@@H]3CCCN3)o2)cc1	10	2	0.9	0.8	16
Cc1ccccc1CSc1nnc(-c2ccco2)n1Cc1ccco1	10	1	0.9	0.3	66*
Cc1ccc2[nH]c3c(c2c1)CCC3=O	23	5	0.8	0.9	14
Cc1c(-c2ccc(F)cc2)nc(N)c(C#N)c1-c1cccs1	-1	13	1	1.1	-6
COc1cc(NC(=O)CCN2CCN(c3ccccc3F)CC2)cc(OC)c1	63*	2	0.4	0.7	34
Cc1nnc(Cl)c2nn(-c3ccccc3F)c(C)c12	/	15	/	/	/
CN(C)c1oc(-c2ccccc2Cl)nc1C#N	-179	2	2.8*	0.4	62*
CN(C)CCCNC(=O)CC(c1ccccc1)c1ccccc1O (stereo not drawn)	-17	11	1.2	1.2	-18
CC[n+]1c(/C=C/C=C/N(C(C)=O)c2ccccc2)sc2ccccc21	/	6	/	/	/
CCOC(=O)c1[nH]c2ccc(C)cc2c1NC(=O)CN1CCCCC1	30	14	0.7	0.4	60*
COC(=O)c1ccc(NC(=O)Cc2ccc(C)cc2)cc1	24	5	0.8	1	0
CCOC(=O)N1CCN(C(=O)c2ccccc2NC(=O)COc2ccccc2C)CC1	56*	19	0.4	0.3	65*
CCn1nc(C(=O)OCC(=O)Nc2ncc(Cl)c(C)c2Cl)c2ccccc2c1=O	/	7	/	/	/
COc1ccc(C(c2nnnn2C2CCCC2)N2CCC(C)CC2)c(OC)c1 (stereo not drawn)	21	14	0.8	0.6	36
CCOC(=O)Nc1nc(-c2ccccc2)c(C(=O)c2ccc(Cl)cc2)s1	64*	31	0.4	0.3	73*
COc1ccc(CNc2oc(C)nc2C#N)cc1	/	3	/	/	/
CCOC(=O)Nc1ccc2c(CN3CCN(S(=O)(=O)c4ccccc4)CC3)cc(=O)oc2c1	/	7	/	/	/
O=C(Cn1c(=O)sc2ccccc21)Nc1ccc(S(=O)(=O)N2CCCCC2)cc1	/	11	/	/	/
COc1ccc(NC(=O)c2c(Nc3ccccc3)sc(C(=O)c3ccc(F)cc3)c2N)cc1	-27	4	1.3	1.2	-23
Cc1cc(O)ccc1C1(c2ccc(O)cc2C)OC(=O)c2ccccc21	/	30	/	/	/
Fc1cccc(NC(=S)NCc2cccnc2)c1	/	12	/	/	/
N#Cc1ccccc1OCC(=O)OCC(=O)c1ccc2c(c1)NC(=O)CO2	59*	6	0.4	0.3	67*
C1CCC(n2nnnc2CN2CCCC2)CC1	4	17	1	0.9	13
C=CCNC(=O)c1ccccc1NC(=O)Cc1ccccc1[N+](=O)[O-]	/	12	/	/	/
O=C(Oc1cccc(NC(=O)c2ccccc2Cl)c1)c1ccc([N+](=O)[O-])cc1	25	15	0.7	0.9	13
O=C(CN1C(=O)C2(OCCCO2)c2ccccc21)NCCc1ccccc1	17	20	0.8	0.1	86*
O=C(CCc1nc(-c2ccccc2F)no1)NCCN1CCc2ccccc2C1	42	11	0.6	0.4	60*
CCOC(=O)c1c(C)nc2sc3c(=O)n(-c4ccc(C(C)=O)cc4)nnc3c2c1-c1ccc(Cl)cc1	6	7	0.9	1	0
O=c1c2ccccc2nnn1CSc1ccc2c(c1)OCCO2	55*	5	0.5	0.1	94*
